{"source": "PubChem BioAssay"}
{"system": "Fibrinogen (Alexa647-labelled)", "experiment": "Alexa647-fibrinogen binding to printed small molecules – biochemical, small-molecule microarray, 635/667 nm fluorescence, artefact control for SMM control-protein annotation, profiling panel (AID 1131);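 note: z-score merges 667 nm fluorescence with per-spot signal-to-noise over triplicate slides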", "settings": "fibrinogen-A647 binding fluorescence, higher = more signal"}
{"smiles": "COC(=O)C[C@H]1O[C@@H](CCc2ccccc2)[C@@H](C)[C@@H]1[Si](C)(C)c1ccc(OC)cc1", "composite z-score": -0.755}
{"smiles": "CC(=CC1CCCCC1)[C@@H](NC(=O)c1cccnc1)c1ccc(-c2ccccc2)cc1", "composite z-score": 0.0017}
{"smiles": "[N-]=[N+]=Nc1ccccc1C[C@]1(C(=O)NCC(O)CO)N=C(c2ccc(OCCCO)cc2)O[C@H]1c1ccccc1", "note": "(stereo partly drawn)", "composite z-score": 0.942}
{"smiles": "COCC(=C=CC[C@H](O)c1cccc(OCCO)c1)CCO", "composite z-score": -0.535}
{"smiles": "COC(=O)[C@H](Cc1ccccc1)N[C@H](/C=C/C1CC1)[C@@H](O)Cc1ccccc1", "composite z-score": -1.05}
{"smiles": "C=CCOC(=O)[C@H]1[C@@H]2C(=O)O[C@@H](c3ccccc3)[C@@H](c3ccccc3)N2[C@@H](c2ccc(OCCOC(=O)[C@@H]3C[C@@H]4C(=O)N5CCC[C@H]5C(=O)N4[C@@H]3c3cccc(OCCO)c3)cc2)[C@]12C(=O)Nc1ccc(I)cc12", "composite z-score": 0.726}
{"smiles": "COCC(=C=CC[C@@H](O)c1ccc(OCCO)cc1)C[C@@H](O)c1ccccn1", "composite z-score": 0.792}
{"smiles": "COc1ccc([Si](C)(C)[C@@H]2[C@@H](CCO)O[C@]3(C(=O)N(Cc4cccc(N5CCOC5=O)c4)c4ccccc43)[C@H]2C)cc1", "composite z-score": 0.9}
{"smiles": "[N-]=[N+]=Nc1ccccc1[C@H]1OC(c2ccc(OCCCO)cc2)=N[C@@]1(Cc1ccccc1)C(=O)N1CCOCC1", "composite z-score": 0.974}
{"smiles": "CN1C(=O)C2C=CC(C(O)C=Cc3ccc([N+](=O)[O-])cc3)N(Nc3ccccc3)C2C1=O", "note": "(stereo not drawn)", "composite z-score": 1.01}
{"smiles": "C#CCOc1ccc(C[C@@H](C(=O)OC)N(CC#C)[C@@H](/C=C/C2CC2)[C@H](O)Cc2ccccc2)cc1", "composite z-score": -0.651}
{"smiles": "O=C(NCc1ccccc1)[C@@H]1c2ccccc2C(=O)N(C2Cc3ccccc3C2)[C@H]1c1ccc(CO)cc1", "composite z-score": 0.299}
{"smiles": "COC(=O)c1c2oc(c1C(=O)OC)C(=O)NC1(CCCCC1)c1cn(nn1)C[C@H](Cc1ccccc1)NC(=O)N[C@H](CO)CC2", "composite z-score": 0.94}
{"smiles": "CCCCCCc1nc(-c2ccc(-c3ccc(Cl)c(Cl)c3)o2)cc2c1[Si](C(C)C)(C(C)C)O[C@H]2c1ccccc1", "composite z-score": -1.34}
{"smiles": "COCCOC(=O)N1C(=O)[C@@]2(c3cc(C#CC4(O)CCCCCC4)ccc31)[C@H](C(=O)Nc1nc3ccccc3s1)[C@H]1C(=O)O[C@H](c3ccccc3)[C@H](c3ccccc3)N1[C@@H]2c1ccc(OCCO)cc1", "composite z-score": 0.801}
{"smiles": "COC(=O)[C@@]1(Cc2ccc(OC)cc2)[C@H]2c3cc(C(=O)N4CCCC4)n(CCCNc4ncc(C(F)(F)F)cc4Cl)c3C[C@H]2CN1C(=O)c1ccccc1", "composite z-score": 0.768}
{"smiles": "COC(=O)[C@@]1(Cc2ccc(OC)cc2)[C@H]2c3cc(C(=O)N4CCCC4)n(CCc4ccc(O)c(O)c4)c3C[C@H]2CN1C(=O)c1ccccc1", "composite z-score": 0.421}
{"smiles": "Cc1c(NC(=O)/C(C#N)=C/c2cccc([N+](=O)[O-])c2)c(=O)n(-c2ccccc2)n1C", "composite z-score": 0.985}
{"smiles": "C[N+](C)(C)CCCC[C@@H]1NC(=O)[C@@H]2C[C@H](C(=O)NCCCCCCNC(=O)CS)[C@H](c3ccc(O)cc3)N2C1=O", "composite z-score": -0.33}
{"smiles": "COC(=O)[C@@]1(Cc2ccccc2)[C@H]2c3cc(C(=O)N4CCCC4)n(Cc4ccc(O)c(OC)c4)c3C[C@H]2CN1C(=O)c1ccccc1", "composite z-score": -0.685}
{"smiles": "O=C1O[C@@H](c2ccccc2)[C@@H](c2ccccc2)N2[C@@H](c3ccccc3OCCO)[C@]3(C(=O)Nc4ccccc43)[C@@H](C(=O)O)[C@H]12", "composite z-score": 0.882}
{"smiles": "CCCNC(=O)[C@@H]1c2ccccc2C(=O)N(Cc2ccccc2OC)[C@H]1c1ccc(CO)cc1", "composite z-score": 0.937}
{"smiles": "CC[C@@H]1C=C(C(=O)O)[C@H](c2ccc(C)cc2)N1S(=O)(=O)c1ccc(C)cc1", "composite z-score": 0.915}
{"smiles": "O=C1O[C@H](c2ccccc2)[C@H](c2ccccc2)N2[C@H]1[C@@H](C(=O)NC[C@H](O)c1ccccc1)[C@]1(C(=O)Nc3ccccc31)[C@H]2c1ccc(O)cc1", "composite z-score": 0.141}
{"smiles": "Cc1ccc(S[C@]2(C(=O)NCC(C)C)CC(=O)N(Cc3cc(C(F)(F)F)cc(C(F)(F)F)c3)[C@@H]2c2ccc(CO)cc2)cc1", "composite z-score": -0.529}
{"smiles": "COCCOC(=O)N1C(=O)[C@@]2(c3cc(C#CC4=CCCCC4)ccc31)[C@H](c1ccc(OCCO)cc1)N1[C@H](c3ccccc3)[C@H](c3ccccc3)OC(=O)[C@H]1[C@@H]2C(=O)N1CCc2cc(OC)c(OC)cc2C1", "composite z-score": 0.874}
{"smiles": "COc1ccccc1CN1C(=O)c2ccccc2[C@@H](C(=O)NCc2ccccc2)[C@@H]1c1ccc(CO)cc1", "composite z-score": 0.688}
{"smiles": "COCCOC(=O)N1C(=O)[C@@]2(c3ccccc31)[C@H](C(N)=O)[C@H]1C(=O)O[C@H](c3ccccc3)[C@H](c3ccccc3)N1[C@@H]2c1ccc(O)cc1", "composite z-score": -0.649}
